Among the data in PubChem BioAssay (NCATS) are Potency and activation values, retold here.

The target of experiment [1] is Rap guanine nucleotide exchange factor 3 (Homo sapiens) (UniProt O95398). Description: Confirmatory qHTS for antagonist of cAMP-regulated guanine nucleotide exchange factor 3 (EPAC1) (AID 1645880). Further: nearly all actives have a fitted effect of over 55% in size.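 On activity, negative = inhibition: plate controls were DMSO only for no effect and full effect of the ATA control for full effect.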 Particulars: EPAC1 Rap1B-BODIPY-GDP exchange, fluorescence; activity, negative = inhibition: at 115 µM (top of the series). The essentials: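 Nucleotide exchange uses 100 nM EPAC1, 250 nM RAP1B-BODIPY-GDP and 50 uM GDP, with compounds in a concentration-titration series. After 5 min at room temperature, fluorescence (480 nm ex/540 nm em) is read every 5 min for 30 min. Data are normalized to control ATA and DMSO.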
Sequence of Rap guanine nucleotide exchange factor 3 (Homo sapiens) (O95398 whole entry, looked up): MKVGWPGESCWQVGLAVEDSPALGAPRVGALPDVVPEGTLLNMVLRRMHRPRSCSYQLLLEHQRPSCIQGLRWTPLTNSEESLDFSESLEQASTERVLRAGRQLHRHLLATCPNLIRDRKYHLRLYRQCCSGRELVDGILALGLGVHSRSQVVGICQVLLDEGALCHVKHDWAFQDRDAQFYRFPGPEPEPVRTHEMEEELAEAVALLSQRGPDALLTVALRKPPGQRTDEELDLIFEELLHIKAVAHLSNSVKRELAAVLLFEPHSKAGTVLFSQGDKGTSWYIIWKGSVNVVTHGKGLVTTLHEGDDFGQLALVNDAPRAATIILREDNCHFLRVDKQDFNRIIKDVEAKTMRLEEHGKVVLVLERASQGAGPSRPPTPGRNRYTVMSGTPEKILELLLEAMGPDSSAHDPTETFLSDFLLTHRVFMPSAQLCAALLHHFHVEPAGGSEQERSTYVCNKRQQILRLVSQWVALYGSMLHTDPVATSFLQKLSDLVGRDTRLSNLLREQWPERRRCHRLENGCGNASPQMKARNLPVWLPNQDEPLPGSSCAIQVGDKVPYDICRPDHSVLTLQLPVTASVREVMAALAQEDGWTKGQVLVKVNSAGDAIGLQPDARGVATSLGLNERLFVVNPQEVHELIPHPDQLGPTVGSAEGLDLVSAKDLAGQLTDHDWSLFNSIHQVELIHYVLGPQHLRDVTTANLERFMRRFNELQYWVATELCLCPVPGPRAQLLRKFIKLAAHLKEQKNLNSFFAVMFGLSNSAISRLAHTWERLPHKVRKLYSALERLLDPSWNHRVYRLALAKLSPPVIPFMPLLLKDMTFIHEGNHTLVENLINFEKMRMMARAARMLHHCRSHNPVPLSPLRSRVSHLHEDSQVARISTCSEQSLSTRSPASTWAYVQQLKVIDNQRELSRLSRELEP
(In qHTS, concentration-response curves come from the screen itself.)

Experiment [2] shares this target. Description: Confirmatory qHTS for agonist of cAMP-regulated guanine nucleotide exchange factor 3 (EPAC1) (AID 1645881). Further: nearly all actives have a fitted effect of over 75% in size.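 On activation: EPAC1 catalysed release of BODIPY-GDP from Rap1B seen as fluorescence loss; 100% = effect of cAMP agonist control.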
Experiment [3] concerns the target Rap guanine nucleotide exchange factor 4 (Homo sapiens) (UniProt Q8WZA2). The experiment is described as follows: Confirmatory qHTS for agonist of cAMP-regulated guanine nucleotide exchange factor 4 (EPAC2) (AID 1645884).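 Further: nucleotide exchange releases bodipy-GDP from Rap1 and this lowers its fluorescence; nearly all actives have a fitted effect of over 65% in size.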 On activation: on the % scale 0 is the no-effect control and ±100 the full control effect.
For experiment [4] the target is unchanged. The experiment is described as follows: Confirmatory qHTS for antagonist of cAMP-regulated guanine nucleotide exchange factor 4 (EPAC2) (AID 1645885). Further: nearly all actives have a fitted effect of over 25% in size.
Experiment [5] deals with Rap guanine nucleotide exchange factor 3 (Homo sapiens) (UniProt O95398). The experiment is described as follows: Counterscreen qHTS for agonist of cAMP-regulated guanine nucleotide exchange factor 3 (EPAC1) (AID 1645889). Further: nearly all actives have a fitted effect of over 40% in size. On activation: % of control where 0% means no effect. The essentials: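 Rap1B–BODIPY-GDP (250 nM) with 50 uM GDP; compounds pin-transferred to 9.74 nM–152 uM final (activator) or from 7.32 nM upwards (inhibitor). Fluorescence Ex/Em 480/540 nm read at 5 and 30 min, then after adding cAMP or buffer, at room temperature.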
For orientation: The purpose of a counterscreen is to sort out artefacts and off-target activity.

Results filed as inconclusive are left out. Unmarked numbers belong to inactive results. The source made the active and inactive calls. The call rests on the fitted dose curve; in most records, active means well fitted curve in the direction sought with a large enough effect; inconclusive means small, poorly fitted or top-dose-only effect, or another doubt; inactive means no such curve, though single readings can be large; an effect the other way counts as inactive or inconclusive.
Potency means the concentration at half of the fitted maximal effect.

Sequence of Rap guanine nucleotide exchange factor 4 (Homo sapiens) (Q8WZA2 whole entry, looked up): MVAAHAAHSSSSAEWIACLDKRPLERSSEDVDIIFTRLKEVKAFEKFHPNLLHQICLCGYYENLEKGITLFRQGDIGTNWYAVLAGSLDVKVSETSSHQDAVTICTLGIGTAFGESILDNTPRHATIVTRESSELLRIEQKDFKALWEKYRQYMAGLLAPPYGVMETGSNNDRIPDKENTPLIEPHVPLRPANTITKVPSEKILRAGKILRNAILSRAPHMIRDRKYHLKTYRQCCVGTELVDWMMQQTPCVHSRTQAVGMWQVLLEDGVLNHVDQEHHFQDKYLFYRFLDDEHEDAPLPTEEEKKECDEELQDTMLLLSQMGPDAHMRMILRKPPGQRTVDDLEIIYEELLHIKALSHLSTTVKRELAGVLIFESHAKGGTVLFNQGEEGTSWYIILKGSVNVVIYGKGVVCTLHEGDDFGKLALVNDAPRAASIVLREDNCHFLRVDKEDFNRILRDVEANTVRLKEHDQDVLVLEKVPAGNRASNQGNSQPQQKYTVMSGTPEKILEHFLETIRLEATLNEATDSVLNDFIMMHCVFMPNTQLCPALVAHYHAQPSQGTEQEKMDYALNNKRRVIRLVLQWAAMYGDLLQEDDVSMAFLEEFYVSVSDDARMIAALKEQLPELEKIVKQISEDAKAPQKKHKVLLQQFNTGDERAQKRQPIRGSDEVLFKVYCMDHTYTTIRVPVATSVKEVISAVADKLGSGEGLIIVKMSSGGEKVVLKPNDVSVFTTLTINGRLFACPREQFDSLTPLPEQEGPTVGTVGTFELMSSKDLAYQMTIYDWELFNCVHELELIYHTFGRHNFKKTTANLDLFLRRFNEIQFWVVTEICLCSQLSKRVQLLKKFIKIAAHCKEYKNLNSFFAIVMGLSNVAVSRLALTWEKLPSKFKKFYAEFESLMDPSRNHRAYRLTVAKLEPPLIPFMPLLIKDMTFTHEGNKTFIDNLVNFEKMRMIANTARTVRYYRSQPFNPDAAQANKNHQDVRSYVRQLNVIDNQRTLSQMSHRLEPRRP

Turning to `COc1cccc(CNC(=O)COc2cc3c(c4oc(=O)cc(C)c24)CCC(C)(C)O3)c1`, the Potency entry in experiment [1], in experiment [2], in experiment [3], in experiment [4] and in experiment [5] was “inactive” each time.
`COc1cc(CCc2ccccc2)c(C(=O)O)c(O)c1C/C=C(/C)CCC=C(C)C`: the Potency is 42.6 µM (active) in experiment [1] and 75.7 µM (active) in experiment [4]. Also, the Potency result in experiment [2], in experiment [3] and in experiment [5] was “inactive” each time.
On to `Cn1cc(C(CO)Cc2ccccc2)c2ccccc21` (stereo not given), for which the Potency entry in experiment [1], in experiment [2] and in experiment [4] was “inactive” each time. Besides, the activation in experiment [3] was 4.77% [at 17.1 µM, percent relative to cAMP agonist control]; in experiment [5] it was 2.04% [at 30.8 µM].
With `COc1ccc(N2CCOCC2)c(NC(=O)c2cccc3ccccc23)c1`, the Potency result in experiment [1], in experiment [2] and in experiment [4] was “inactive” throughout. The activation in experiment [3] was 5.58% [at 17.1 µM, percent relative to cAMP agonist control]; in experiment [5] it was 22.6% [at 30.8 µM].
Regarding `Cc1ccc(S(=O)(=O)N2[C@@H](c3ccccc3)C(C(=O)O)=CC[C@H]2c2ccc(C(C)C)cc2)cc1`, the Potency in experiment [1] was 75.7 µM (active). Besides, the Potency entry in experiment [2], in experiment [3], in experiment [4] and in experiment [5] was “inactive” throughout.
With `CCC(=O)N1c2ccc(S(=O)(=O)NCCc3ccc(C)cc3)cc2CC1C` (stereo not given), the Potency entry in experiment [1], in experiment [2], in experiment [3], in experiment [4] and in experiment [5] was “inactive” each time.
Consider `Cc1ccc2oc(=O)c(/C=C(\O)c3cccs3)nc2c1`, for which the Potency entry in experiment [1] was “inactive”. Moreover, the Potency in experiment [2] was 100 µM (active); in experiment [3] it was 89.1 µM (active); in experiment [4], 23.9 µM (active); in experiment [5] it was 39.8 µM (active).
On the same counts, the results for `O=C(O)CN1C(=O)/C(=C\c2ccccc2OCc2ccc(Cl)cc2)SC1=S` are 37.9 µM (active), “inactive”, “inactive”, 42.6 µM (active) and “inactive”.
On the same counts, the results for `CCOc1cc(/C=C2/SC(=S)NC2=O)ccc1OC(=O)c1ccco1` are 37.9 µM (active), “inactive”, “inactive”, 16.9 µM (active) and “inactive”.
The matching figures for `Cn1c(N)c(C(=O)COC(=O)CCOc2ccc(C(C)(C)C)cc2)c(=O)n(C)c1=O`: “inactive”, “inactive”, “inactive”, “inactive” and “inactive”.
Consider `COc1cc2nc(N3CCNCC3)nc(N)c2cc1OC`, for which the Potency result in experiment [1], in experiment [2] and in experiment [5] was “inactive” in each case. The Potency in experiment [3] was 100 µM (active); in experiment [4] it was 67.5 µM (active).
Turning to `O=[N+]([O-])c1ccc(N/N=C2/CCCCC2c2ccccn2)cc1` (stereo not given), the Potency result in experiment [1], in experiment [2] and in experiment [4] was “inactive” in each case. Also, the activation in experiment [3] was 2.03% [at 17.1 µM, percent relative to cAMP agonist control]; in experiment [5], -3.04% [at 30.8 µM].
For the molecule `CCOC(=O)c1c(-c2ccc(-c3ccccc3)cc2)csc1NC(=O)CCC(=O)O`, the Potency in experiment [1] is 42.6 µM (active). Moreover, the Potency entry in experiment [2], in experiment [3], in experiment [4] and in experiment [5] was “inactive” throughout.
As for `CCC/C=C/c1ccc(CN2C(CC(C)C)C(=O)N(Cc3cn(CCC4OCCO4)nn3)CCS2(=O)=O)cc1` (stereo not given), the Potency in experiment [1] is 37.9 µM (active); in experiment [4], 23.9 µM (active). Further, the Potency result in experiment [2], in experiment [3] and in experiment [5] was “inactive” in each case.
As to `Cc1cc(C)c(Nc2cc(S(=O)(=O)O)c(N)c3c2C(=O)c2ccccc2C3=O)c(C)c1`, the values for the Potency in experiment [1] and in experiment [4] were 30.1 µM (active) and 75.7 µM (active), respectively. Also, the Potency entry in experiment [2], in experiment [3] and in experiment [5] was “inactive” throughout.
With `CC(=O)c1cc(CC(=O)N2CCc3c([nH]c4ccccc34)C2c2ccccn2)cs1` (stereo not given), the Potency result in experiment [1], in experiment [2], in experiment [3], in experiment [4] and in experiment [5] was “inactive” in each case.
For `Cc1ccc(S(=O)(=O)NC2CC(=O)N(c3ccc4c(c3)OCCO4)C2)cc1` (stereo not given), the Potency entry in experiment [1], in experiment [2] and in experiment [4] was “inactive” in each case. For the same molecule, the activation in experiment [3] was 3.34% [at 17.1 µM, percent relative to cAMP agonist control]; in experiment [5] it was 22.6% [at 30.8 µM].
`O=C(CSc1n[nH]c(-c2ccccc2)n1)c1ccc(O)c(O)c1`: the Potency in experiment [1] was 42.6 µM (active). Besides, the Potency entry in experiment [2], in experiment [3], in experiment [4] and in experiment [5] was “inactive” in each case.
As for `CC1CC1c1ccc(/C=C(\C#N)C(=O)Nc2ccc(Cl)cc2)o1` (stereo not given), the Potency entry in experiment [1], in experiment [2], in experiment [3], in experiment [4] and in experiment [5] was “inactive” each time.
As to `CC(C)Cn1c(SC(C)C(=O)NCC2CCCO2)nc2ccc(Cl)cc2c1=O` (stereo not given), the Potency result in experiment [1], in experiment [2], in experiment [3] and in experiment [5] was “inactive” throughout. Also, in experiment [4], the Potency is 5.36 µM (active).
For `O=C(C1CC1)N1CCN(c2ccc([N+](=O)[O-])cc2-n2cccc2)CC1`, the Potency entry in experiment [1], in experiment [2] and in experiment [4] was “inactive” in each case. Besides, the activation was 4.17% [at 17.1 µM, percent relative to cAMP agonist control] in experiment [3] and 6.18% [at 30.8 µM] in experiment [5].
For the molecule `CC(C)c1ccc(NC(=O)COC(=O)C2=COCCO2)cc1`, the Potency entry in experiment [1], in experiment [2] and in experiment [4] was “inactive” each time. Moreover, the activation was -5.53% [at 17.1 µM, percent relative to cAMP agonist control] in experiment [3] and 17.9% [at 30.8 µM] in experiment [5].
Turning to `CCN1CCN(C2=CC3=CC(=C(C#N)C#N)CCC3CC2)CC1` (stereo not given), in experiment [1], the Potency result is “inactive”. For the same molecule, the Potency in experiment [2] is 79.4 µM (active); in experiment [3], 100 µM (active); in experiment [4] it was 67.5 µM (active); in experiment [5] it was 10 µM (active).
On to `COc1ccc(CCNc2oc(-c3ccc(C)cc3)nc2C#N)cc1OC`, for which the Potency result in experiment [1], in experiment [2] and in experiment [4] was “inactive” each time. For the same molecule, the activation in experiment [3] was 5.59% [at 17.1 µM, percent relative to cAMP agonist control]; in experiment [5], 26.9% [at 30.8 µM].
Consider `CSc1ccc(C2C(C(=O)c3ccco3)=C(O)C(=O)N2c2nnc(SC)s2)cc1` (stereo not given), for which the Potency is 33.8 µM (active) in experiment [1] and 19 µM (active) in experiment [4]. Besides, the Potency entry in experiment [2], in experiment [3] and in experiment [5] was “inactive” in each case.
Take `CN1CCN(C2=CC3=CC(=C(C#N)C#N)CCC3CC2)CC1` (stereo not given): the Potency entry in experiment [1] is “inactive”. In addition, the Potency in experiment [2] was 44.7 µM (active); in experiment [3], 56.2 µM (active); in experiment [4] it was 6.75 µM (active); in experiment [5] it was 14.1 µM (active).
